Laboratory results published in PubChem BioAssay AID2061320 (National Center for Advancing Translational Sciences (NCATS), 2025).
Results filed as inconclusive are left out. The source made the active and inactive calls. The call rests on the fitted dose curve; in most records, active means well fitted inhibition curve with a large enough effect; inconclusive means small, poorly fitted or top-dose-only effect; inactive means flat fitted curve, though single readings scatter.

experiment: Identification of antibody-drug conjugate (ADC) payloads which are substrates of ATP-binding cassette drug efflux transporters: ABCG2-H460-MX20 cell line; conditions: H460-MX20 (ABCG2) viability, CellTiter-Glo, 48 h; series mostly up to 28.7 µM
Text: Antibody-drug conjugates (ADCs) feature an antibody recognizing a specific protein joined to a potent toxic payload. Numerous antibody-drug conjugates have received FDA approval; however, clinical resistance arises. Resistance mechanisms include decreased expression or mutation of the antibody target, impaired payload release, or increased expression of ATP-binding cassette (ABC) efflux transporters associated with multidrug resistance. We therefore sought to characterize the interaction of ABC multidrug transporters with ADC payloads. We performed a high-throughput screen with 27 common ADC payloads using cells lines expressing ABC transporters P-glycoprotein (P-gp, encoded by ABCB1) or ABCG2 (encoded by ABCG2). Confirmatory assays were also performed using cells transfected to express P-gp, ABCG2, or MRP1 (encoded by ABCC1). Several commonly used ADC payloads were substrates of P-gp, including calicheamicin gamma1, monomethyl auristatin E, DM1, and DM4. All the pyrrolobenzodiazepines tested - SJG136, SGD-1882, SG2057, and SG3199 - were substrates of P-gp, ABCG2, and MRP1. […] These findings highlight the risk of transporter-mediated resistance with certain ADC payloads and underscore the importance of selecting payloads that evade ABC transporter recognition in future ADC development.
HEK-293 cells were transfected with empty vector (pcDNA) or vector containing the human ABCB1 (MDR-19), ABCG2 (R-5), or ABCC1 gene (MRP1) and were maintained in EMEM with 2 mg/mL G418 added to maintain transporter expression. The HeLa derivative KB-3-1 and the P-gp overexpressing KB-8-5-11 subline were maintained in DMEM; KB-8-5-11 additionally received 100 ng/mL colchicine. H460 parental cells were obtained from the Division of Cancer Treatment and Diagnosis Tumor Repository, National Cancer Institute at Frederick, MD and were cultured in RPMI. The ABCG2 expressing subline H460 MX20 was generated by selecting H460 cells in 20 nM mitoxantrone. Media in all cases was supplemented with 10% FBS and 1% penicillin-streptomycin. We explored 27 common ADC payloads, in two orthogonal, paired cell line sets-a drug selected and transfected set for each transporter--to identify substrates of the ABC transporters P-gp and ABCG2. Compounds were sourced from Levena Biopharma (San Diego, CA), Selleck Chem (Houston, TX), ChemieTek (Indianapolis, IN), or Microsource Discovery Systems (Gaylordsville, CT). Screening was performed as previously described. Briefly, cells were plated at a density of 500 cells/well in 1536 well plates with compounds added using a 1536-head pin tool (Kalypsys, San Diego CA). Cells were incubated with cytotoxic drugs and processed with CellTiter Glo reagent (Promega, Madison, WI) to determine viability after 48 hours. P-gp substrates were identified by comparing compound activity between paired sets of low-expressing (sensitive) and over-expressing (resistant) cell lines.

SMILES	Potency
COc1cccc2c1C(=O)c1c(O)c3c(c(O)c1C2=O)C[C@@](O)(C(=O)CO)C[C@@H]3O[C@H]1C[C@H](N)[C@H](O)[C@H](C)O1	1190 nM (active)
CC[C@H](C)[C@@H]([C@H](N)CC(=O)N1CCC[C@H]1[C@H](OC)[C@@H](C)C(=O)N[C@@H](Cc1ccccc1)c1nccs1)N(C)C(=O)[C@@H](NC(=O)[C@@H](NC)C(C)C)C(C)C	inactive
CCN(C(C)=O)[C@H]1CO[C@@H](O[C@H]2[C@H](O[C@H]3C#C/C=C\C#C[C@]4(O)CC(=O)C(NC(=O)OC)=C3/C4=C\CSSSC)O[C@H](C)[C@@H](NO[C@H]3C[C@H](O)[C@H](SC(=O)c4c(C)c(I)c(O[C@@H]5O[C@@H](C)[C@H](O)[C@@H](OC)[C@H]5O)c(OC)c4OC)[C@@H](C)O3)[C@@H]2O)C[C@@H]1OC	15 nM (active)
COc1cccc2c1C(=O)c1c(O)c3c(c(O)c1C2=O)C[C@@](O)(C(=O)CO)C[C@@H]3O[C@H]1C[C@H]2[C@H](O[C@@H]3[C@@H](OC)OCCN32)[C@H](C)O1	0.2 nM (active)
COC(=O)c1cc2c3c(cc(O)c2[nH]1)N(C(=O)c1cc2cc(OC)c(OC)c(OC)c2[nH]1)CC3CCl (stereo not drawn)	0.7 nM (active)
CC(C)(C)OC(=O)Nc1ccc2[nH]c(C(=O)N3C[C@@H](CCl)c4c3cc(O)c3ccccc43)cc2c1	10.6 nM (active)
CCN[C@H]1CO[C@@H](O[C@H]2[C@H](O[C@H]3C#C/C=C\C#C[C@]4(O)CC(=O)C(NC(=O)OC)=C3/C4=C\CSSSC)O[C@H](C)[C@@H](NO[C@H]3C[C@H](O)[C@H](SC(=O)c4c(C)c(I)c(O[C@@H]5O[C@@H](C)[C@H](O)[C@@H](OC)[C@H]5O)c(OC)c4OC)[C@@H](C)O3)[C@@H]2O)C[C@@H]1OC	4.2 nM (active)
CN(C)CCOc1ccc2[nH]c(C(=O)N3C[C@@H](CCl)c4c3cc(O)c3ccccc43)cc2c1	0.8 nM (active)
